This note sets out measurements from PubChem BioAssay (NCI).

Test systems include NCI-H23 lung; NCI-H226 lung; NCI-H322M lung; HOP-62 NSCLC; NCI-H460 lung; HOP-92 NSCLC; NCI-H522 lung; A549/ATCC NSCLC; 786-0 renal; COLO 205 colon; DU-145 prostate; K-562 leukemia; MALME-3M melanoma; MDA-MB-231 breast; RXF 393 renal; SF-268 CNS; SF-295 CNS; SF-539 CNS; UACC-257 melanoma; M14 melanoma.
What all share (experiment): NCI-60 one-dose screen, 48 h (100 = growth as untreated, 0 = no growth, -100 = all killed)
Holding throughout (conditions): 10 µM unless noted

Compounds without any hit were thinned out: in the full panel of roughly 83,000, 20% have a hit.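 How to read the values: 0–100, growth inhibition (40 = 60% inhibited); 0, no net growth; -100 to 0, cell death (-40 = 40% of starting cells died; -100 = all dead).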 Unmarked numbers belong to inactive results. Calls of active or inactive are those of the source. How the source made its calls: active means growth percent below 10; inactive means the rest.

On to `N#Cc1c(-c2ccc(F)cc2)nc(N=Nc2c(O)[nH]c3ccc(Cl)cc23)nc1N1CCOCC1`, for which the growth in the assay with NCI-H23 lung was 37.4%; in the assay on NCI-H226 lung, 10.5%; with NCI-H322M lung, 46.9%; with HOP-62 NSCLC, 11.6%; with NCI-H460 lung, 51.8%; in the assay on HOP-92 NSCLC, -9.97% (active). Besides, the growth in the assay on NCI-H522 lung was 53.4%; with A549/ATCC NSCLC, 23.8%; with 786-0 renal, 17%; in the assay with COLO 205 colon it was 65.5%; in the assay with DU-145 prostate, 40%; in the assay on K-562 leukemia, 62.4%. For the same compound, the growth is 38% in the assay on MALME-3M melanoma; 26.9% with MDA-MB-231 breast; 8.65% (active) in the assay with RXF 393 renal; 41.4% with SF-268 CNS; 13.9% with SF-295 CNS; 2.98% (active) with SF-539 CNS. Further, the growth with UACC-257 melanoma is 57.3%; in the assay with M14 melanoma, 51.5%.

Turning to `COc1ccccc1Nc1nnc(-c2ccc(Cl)cc2)o1`, the growth with NCI-H23 lung was 63.9%; in the assay with NCI-H226 lung, 73.6%; in the assay with NCI-H322M lung, 70.5%; with HOP-62 NSCLC, 47.4%; in the assay with NCI-H460 lung it was 16.1%; in the assay on HOP-92 NSCLC, 91.1%. The growth was 16.6% with NCI-H522 lung; 34.4% in the assay with A549/ATCC NSCLC; 75.8% in the assay on 786-0 renal; 35.3% with COLO 205 colon; 72.3% with DU-145 prostate; 11.7% in the assay with K-562 leukemia. Moreover, the growth in the assay with MALME-3M melanoma is 46.3%; in the assay with MDA-MB-231 breast it was 63.5%; in the assay with RXF 393 renal, 74.6%; in the assay with SF-268 CNS, 60.5%; in the assay with SF-295 CNS, 40.3%; in the assay with SF-539 CNS, 57.1%. Also, the growth is 65.8% with UACC-257 melanoma and 21.7% in the assay with M14 melanoma.

Take `COc1ccccc1-c1ccc2nc(NC(=O)Nc3cc(C(F)(F)F)cc(C(F)(F)F)c3)sc2c1`: the growth in the assay on NCI-H23 lung is 6.38% (active); in the assay with NCI-H226 lung, 16.9%; in the assay with NCI-H322M lung, 15.3%; with HOP-62 NSCLC, -1.58% (active); in the assay on NCI-H460 lung, -4.9% (active); in the assay on HOP-92 NSCLC, -8.46% (active). The growth in the assay on NCI-H522 lung was -2.89% (active); in the assay on A549/ATCC NSCLC, 12.7%; in the assay with 786-0 renal, 8.85% (active); with COLO 205 colon, -84.8% (active); in the assay on DU-145 prostate, 19.5%; in the assay on K-562 leukemia it was 5.97% (active). Further, the growth in the assay on MALME-3M melanoma is -13% (active); with MDA-MB-231 breast it was -64.2% (active); with RXF 393 renal, -6.71% (active); with SF-268 CNS it was 16.8%; with SF-295 CNS it was -0.289% (active); in the assay with SF-539 CNS, 5.2% (active). The growth was -5.57% (active) in the assay on UACC-257 melanoma and 16% in the assay with M14 melanoma.

Turning to `O=C(Nc1cc(Nc2ncccc2-c2ncnc3nc[nH]c23)ccc1F)c1cc(C(F)(F)F)cc(C(F)(F)F)c1`, the growth in the assay with NCI-H23 lung is -3.98% (active); in the assay with NCI-H226 lung, 16.8%; with NCI-H322M lung, 46.7%; in the assay on HOP-62 NSCLC, -14.4% (active); in the assay with NCI-H460 lung, -30.4% (active); in the assay on HOP-92 NSCLC it was -31.3% (active). Also, the growth was 11.7% in the assay with NCI-H522 lung; 0.774% (active) in the assay with A549/ATCC NSCLC; -3.09% (active) in the assay on 786-0 renal; -60.2% (active) in the assay on COLO 205 colon; 20.9% in the assay on DU-145 prostate; -13.7% (active) in the assay on K-562 leukemia. Further, the growth with MALME-3M melanoma was -58.4% (active); in the assay on MDA-MB-231 breast, -51.3% (active); in the assay on RXF 393 renal, -63.4% (active); in the assay on SF-268 CNS it was 21.8%; in the assay with SF-295 CNS it was -52.8% (active); in the assay with SF-539 CNS, -56% (active). Moreover, the growth with UACC-257 melanoma was -0.588% (active); in the assay with M14 melanoma it was -41.7% (active).

With `C#C[C@@]1(O)[C@@H](CO)O[C@@H](n2cc(F)c3c(N)ncnc32)[C@@H]1O`, the growth in the assay with NCI-H23 lung was -30.5% (active); in the assay on NCI-H226 lung, -62.3% (active); with NCI-H322M lung, -2.54% (active); in the assay on HOP-62 NSCLC, 17.5%; in the assay on NCI-H460 lung, 0.623% (active); with HOP-92 NSCLC, -15% (active). For the same compound, the growth in the assay with NCI-H522 lung was -1.45% (active); with A549/ATCC NSCLC, -37.9% (active); in the assay on 786-0 renal, -29.5% (active); in the assay on COLO 205 colon, -43.4% (active); in the assay on DU-145 prostate, 2.84% (active); with K-562 leukemia, 9.21% (active). For the same compound, the growth with MALME-3M melanoma is -30.2% (active); with MDA-MB-231 breast, -14.8% (active); with RXF 393 renal, -36.8% (active); in the assay with SF-268 CNS, 15.9%; with SF-295 CNS, -23% (active); in the assay on SF-539 CNS, 0.929% (active). Further, the growth in the assay on UACC-257 melanoma is 2.98% (active); in the assay with M14 melanoma, -42% (active).

For the compound `CCOC(=O)c1c(C)nc2c(c1N)/C(=C/c1cccs1)C(=O)N2c1ccc(OC)cc1`, the growth is 43.9% in the assay with NCI-H23 lung; 40.5% with NCI-H226 lung; 70.6% in the assay with NCI-H322M lung; 10.2% in the assay on HOP-62 NSCLC; 34.1% in the assay with NCI-H460 lung; 22% in the assay on HOP-92 NSCLC. The growth was 29.8% in the assay with NCI-H522 lung; 34.5% in the assay with A549/ATCC NSCLC; 5.33% (active) in the assay with 786-0 renal; 63.2% in the assay with COLO 205 colon; 44.5% in the assay with DU-145 prostate; 59.1% in the assay on K-562 leukemia. Also, the growth was 26.9% in the assay with MALME-3M melanoma; 36.5% in the assay on MDA-MB-231 breast; -23.1% (active) in the assay with RXF 393 renal; 47.6% in the assay with SF-268 CNS; 47.2% in the assay with SF-295 CNS; 7.71% (active) with SF-539 CNS. Moreover, the growth in the assay with UACC-257 melanoma was 36.1%; with M14 melanoma, 58.2%.

For `COc1cc(C2CC(c3ccc(Nc4nc(NCCO)nc(NCCO)n4)cc3)=NN2c2cc(Cl)cc(Cl)c2)cc(OC)c1OC` (stereo not given), the growth was 4.73% (active) in the assay with NCI-H23 lung; 106% in the assay on NCI-H226 lung; 11.9% with NCI-H322M lung; 14.4% with HOP-62 NSCLC; -24.5% (active) with NCI-H460 lung; 89.9% in the assay on HOP-92 NSCLC. Further, the growth with NCI-H522 lung is 25.1%; with A549/ATCC NSCLC, 0.449% (active); in the assay with 786-0 renal, -17.5% (active); in the assay with COLO 205 colon it was 35%; with DU-145 prostate it was 12.8%; with K-562 leukemia it was 2.02% (active). For the same compound, the growth in the assay on MALME-3M melanoma was -66.3% (active); with MDA-MB-231 breast, -19.2% (active); in the assay on RXF 393 renal it was -42.5% (active); in the assay on SF-268 CNS, -33.3% (active); in the assay with SF-295 CNS, 6.18% (active); in the assay on SF-539 CNS, -61.3% (active). For the same compound, the values for the growth in the assay with UACC-257 melanoma and in the assay with M14 melanoma were 13.2% and -14.3% (active), respectively.
